Test [1] can be described thus: small molecules captured by biotinylated probe aFSTL3 – biochemical, small-molecule microarray, fluorescence 635/667, stem cell growth factor project, primary screen (AID 1064).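 Further: measures binding of the biotinylated anti-FSTL3 antibody to printed compounds.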 The conditions noted are these: higher = more signal.
The nature of test [2]: binders from COS7 lysate, DM2A8 probe, primary screen, torsin A project, cell lysate, small-molecule microarray, fluorescence 635/667 (AID 1065). The conditions noted are these: higher = more signal, COS7 lysate expressing mutant human TOR1A.
The nature of test [3]: small molecules captured by biotinylated probe aFGF2 – biochemical, small-molecule microarray, fluorescence 635/667, stem cell growth factor project, primary screen (AID 1067).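 Further: measures binding of biotinylated aFGF2 protein to printed compounds on slides; z-score merges feature fluorescence and signal-to-noise across triplicate slides.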 Particulars: higher = more signal.
A short description of test [4]: small molecules captured by biotinylated probe aFGF10 – biochemical, small-molecule microarray, fluorescence 635/667, stem cell growth factor project, primary screen (AID 1071).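 Further: score merges 667 nm spot intensity and signal to noise from triplicate slides.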 Particulars: higher = more signal.
The target in test [5] is Neurogenic locus notch homolog protein 2 (Homo sapiens) (UniProt Q04721). Put plainly: small molecules binding Notch2 protein – biochemical, small-molecule microarray, 635 nm fluorescence, stem cell growth factors, primary screen (AID 1073). Particulars: higher = more signal.
Neurogenic locus notch homolog protein 2 (Homo sapiens), sequence (Q04721 whole entry, looked up, canonical isoform): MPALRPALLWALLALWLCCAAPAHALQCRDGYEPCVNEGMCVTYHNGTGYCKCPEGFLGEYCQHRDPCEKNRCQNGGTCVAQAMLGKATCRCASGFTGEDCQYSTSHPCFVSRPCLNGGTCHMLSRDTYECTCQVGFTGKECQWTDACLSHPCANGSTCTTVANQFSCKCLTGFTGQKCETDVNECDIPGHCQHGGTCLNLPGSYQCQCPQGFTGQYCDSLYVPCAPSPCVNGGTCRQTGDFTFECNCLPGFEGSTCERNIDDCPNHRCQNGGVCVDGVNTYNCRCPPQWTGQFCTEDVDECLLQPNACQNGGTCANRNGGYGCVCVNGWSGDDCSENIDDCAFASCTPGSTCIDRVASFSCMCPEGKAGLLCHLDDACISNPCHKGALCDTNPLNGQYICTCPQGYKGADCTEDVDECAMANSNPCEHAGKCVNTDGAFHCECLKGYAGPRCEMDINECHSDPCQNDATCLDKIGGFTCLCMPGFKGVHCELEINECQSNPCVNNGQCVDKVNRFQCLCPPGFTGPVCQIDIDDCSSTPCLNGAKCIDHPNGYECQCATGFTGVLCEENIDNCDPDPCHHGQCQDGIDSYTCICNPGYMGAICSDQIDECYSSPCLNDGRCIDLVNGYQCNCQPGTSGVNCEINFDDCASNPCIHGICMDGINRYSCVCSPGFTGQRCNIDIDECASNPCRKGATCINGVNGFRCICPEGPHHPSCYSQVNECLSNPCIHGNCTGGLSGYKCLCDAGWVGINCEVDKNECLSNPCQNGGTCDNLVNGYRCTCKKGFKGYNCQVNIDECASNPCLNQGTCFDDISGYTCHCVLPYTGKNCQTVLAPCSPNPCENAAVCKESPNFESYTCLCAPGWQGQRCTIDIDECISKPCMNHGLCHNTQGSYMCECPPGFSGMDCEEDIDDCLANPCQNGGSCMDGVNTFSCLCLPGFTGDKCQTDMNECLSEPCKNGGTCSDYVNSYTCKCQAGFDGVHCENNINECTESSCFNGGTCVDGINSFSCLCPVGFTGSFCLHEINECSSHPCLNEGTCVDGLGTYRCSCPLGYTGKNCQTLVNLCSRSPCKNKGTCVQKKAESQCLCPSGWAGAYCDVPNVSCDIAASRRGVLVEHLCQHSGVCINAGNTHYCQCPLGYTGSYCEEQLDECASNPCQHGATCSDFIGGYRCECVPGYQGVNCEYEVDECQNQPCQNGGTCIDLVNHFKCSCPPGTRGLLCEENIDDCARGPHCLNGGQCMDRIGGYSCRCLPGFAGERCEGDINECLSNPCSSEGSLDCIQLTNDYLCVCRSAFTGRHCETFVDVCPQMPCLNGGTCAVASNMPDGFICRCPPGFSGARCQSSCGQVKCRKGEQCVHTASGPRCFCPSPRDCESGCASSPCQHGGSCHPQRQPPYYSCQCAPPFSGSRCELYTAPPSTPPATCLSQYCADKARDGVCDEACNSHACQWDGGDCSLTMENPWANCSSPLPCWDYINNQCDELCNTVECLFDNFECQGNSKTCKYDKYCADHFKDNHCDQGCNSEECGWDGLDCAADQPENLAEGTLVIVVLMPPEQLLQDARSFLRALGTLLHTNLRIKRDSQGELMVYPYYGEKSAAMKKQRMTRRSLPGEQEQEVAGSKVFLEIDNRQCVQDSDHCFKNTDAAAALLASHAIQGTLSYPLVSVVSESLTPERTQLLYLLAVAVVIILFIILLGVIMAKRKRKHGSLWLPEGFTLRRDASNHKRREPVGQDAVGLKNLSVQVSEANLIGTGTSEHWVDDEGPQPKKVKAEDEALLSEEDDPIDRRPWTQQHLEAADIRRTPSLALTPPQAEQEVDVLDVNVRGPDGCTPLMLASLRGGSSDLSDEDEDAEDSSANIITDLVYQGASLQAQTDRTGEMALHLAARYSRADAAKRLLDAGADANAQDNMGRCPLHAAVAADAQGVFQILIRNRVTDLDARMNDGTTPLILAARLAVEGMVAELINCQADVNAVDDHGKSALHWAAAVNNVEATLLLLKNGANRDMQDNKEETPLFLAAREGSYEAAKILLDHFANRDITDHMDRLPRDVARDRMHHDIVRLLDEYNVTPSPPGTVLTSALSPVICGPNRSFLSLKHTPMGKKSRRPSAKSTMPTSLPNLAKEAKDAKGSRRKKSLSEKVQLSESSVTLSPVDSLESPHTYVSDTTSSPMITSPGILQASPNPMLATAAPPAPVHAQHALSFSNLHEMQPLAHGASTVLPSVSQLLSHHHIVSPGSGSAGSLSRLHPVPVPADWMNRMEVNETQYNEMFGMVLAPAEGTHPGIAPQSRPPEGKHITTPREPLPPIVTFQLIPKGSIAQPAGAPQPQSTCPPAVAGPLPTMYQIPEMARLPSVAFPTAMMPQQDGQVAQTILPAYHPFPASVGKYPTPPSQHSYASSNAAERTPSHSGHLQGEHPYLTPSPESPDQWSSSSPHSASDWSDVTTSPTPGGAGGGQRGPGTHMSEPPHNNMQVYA
The target in test [6] is Pro-neuregulin-1, membrane-bound isoform (Homo sapiens) (UniProt Q02297). The test is described as follows: small molecules binding neuregulin-1 protein – biochemical, small-molecule microarray, fluorescence 635/667, psychiatric disease protein project, primary screen (AID 1075).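 Further: score combines 667 nm spot fluorescence with signal to noise.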 Particulars: NRG1 binding, 635 nm fluorescence, higher = more signal.
Test [7] deals with Neuregulin-1 EGF-like domain. The test is described as follows: small molecules binding NRG1 EGF domain – biochemical, small-molecule microarray, 635 nm fluorescence, primary screen (AID 1081).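 Further: binding of the protein to compounds printed on small-molecule microarray slides.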 Particulars: higher = more signal.
Test [8] in a line: FRG1 expression reporter modulators in myotubes – cell-based, C2C12 myotubes, firefly/Renilla luciferase, luminescence, FRG1 inhibition for FSHD, primary screen (AID 1084). Particulars: FRG1 promoter luciferase, higher = more signal, called active from +8 up or from −8 down.
The nature of test [9]: small molecules captured by biotinylated probe aFST – biochemical, small-molecule microarray, fluorescence 635/667, stem cell growth factor project, primary screen (AID 1086).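 Further: score merges 667 nm fluorescence with signal-to-noise of each printed compound spot.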 Particulars: higher = more signal.
Test [10] can be described thus: binders of probe aHhip on microarray, primary screen, stem cell growth factor project, biochemical, small-molecule microarray, fluorescence 635/667 (AID 1087).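 Further: score merges spot fluorescence at 667nm with spot signal to noise ratio.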 Particulars: higher = more signal.
Test [11] concerns PRMT1 (protein arginine N-methyltransferase 1). The test is described as follows: small molecules binding arginine methyltransferase PRMT1 – biochemical, small-molecule microarray, 635 nm fluorescence, primary screen (AID 1088).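 Further: binding of Prmt1 protein to compounds spotted on small-molecule microarray slides.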 The conditions noted are these: higher = more signal.
A short description of test [12]: growth effects on S. cerevisiae YJM789 – YJM789 clinical isolate, OD600, 24 h, basal, primary screen (AID 1089).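 Further: growth of clinical yeast isolate S. cerevisiae YJM 789 seeded 1000 cells per well; test concentration not given here.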 Particulars: higher = more signal, called active from +8 up or from −8 down.
Test [13] can be described thus: S. pombe growth modifiers, basal conditions – strain 972, OD600, 24 h, no modulator, primary screen (AID 1090).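 Further: basal condition with compound alone and no growth modifier present; test concentration not given here.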 Particulars: S. pombe 972 growth, higher = more signal, called active from +8 up or from −8 down.
Test [14] in a line: budding yeast growth modifiers under rapamycin – strain BY4716, OD600, 96 h, primary screen (AID 1091). Further: test concentration not given here. Particulars: S. cerevisiae BY4716 + rapamycin, higher = more signal, called active from +8 up or from −8 down.
The target of test [15] is Torsin-1A-interacting protein 2 (Homo sapiens) (UniProt Q8NFQ8). Put plainly: small molecules binding lysate-expressed LULL1 – cell lysate, human LULL1 lysate, 635/667 nm fluorescence, primary screen (AID 1092).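 Further: probe is lysate of COS7 cells overexpressing human LULL1; score merges per-feature 667 nm fluorescence with signal-to-noise.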 The conditions noted are these: small-molecule microarray, hLULL1 lysate binding, 635 nm fluorescence; higher = more signal.
Test [16] is described as follows: optical density change of DRC41 E. coli – strain DRC41, OD650, 24 h, E. coli filamentation project, primary screen (AID 1093).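 Further: MC1000 strain lacking acrAB efflux and sulA so SOS filamentation is blocked; test concentration not given here.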 Particulars: E. coli DRC41 growth, higher = more signal, called active from +8 up or from −8 down.
Test [17] is described as follows: probe aLefty2 binding to arrayed compounds – biochemical, biotinylated probe, 635/667 nm fluorescence, primary screen (AID 1094).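 Further: score merges spot fluorescence near 667 nm with spot signal-to-noise ratio.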 The conditions noted are these: small-molecule microarray, higher = more signal.
Test [18] relates to Noggin (protein binding on small-molecule microarray). Put plainly: small molecules binding Noggin protein – biochemical, 635/667 nm fluorescence, primary screen (AID 1095).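 Further: score merges 667 nm feature fluorescence with signal to noise over triplicate slides.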 Particulars: 635 nm fluorescence, higher = more signal.
Test [19] has as its target Neurogenic locus notch homolog protein 3 (Homo sapiens) (UniProt Q9UM47). The test is described as follows: small molecules binding NOTCH3 protein – biochemical, 635/667 nm fluorescence, primary screen (AID 1096). Particulars: small-molecule microarray, 635 nm fluorescence, higher = more signal.
Test [20] in a line: probe aEGFR binding to arrayed compounds – biochemical, biotinylated probe, 635/667 nm fluorescence, primary screen (AID 1097).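 Further: probe is a biotinylated anti-EGFR antibody binding compounds printed on slides; score combines fluorescence near 667 nm and signal to noise of each spot.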 The conditions noted are these: small-molecule microarray, higher = more signal.

Active and inactive are the calls of the source.

Neurogenic locus notch homolog protein 3 (Homo sapiens), sequence (Q9UM47 whole entry, looked up): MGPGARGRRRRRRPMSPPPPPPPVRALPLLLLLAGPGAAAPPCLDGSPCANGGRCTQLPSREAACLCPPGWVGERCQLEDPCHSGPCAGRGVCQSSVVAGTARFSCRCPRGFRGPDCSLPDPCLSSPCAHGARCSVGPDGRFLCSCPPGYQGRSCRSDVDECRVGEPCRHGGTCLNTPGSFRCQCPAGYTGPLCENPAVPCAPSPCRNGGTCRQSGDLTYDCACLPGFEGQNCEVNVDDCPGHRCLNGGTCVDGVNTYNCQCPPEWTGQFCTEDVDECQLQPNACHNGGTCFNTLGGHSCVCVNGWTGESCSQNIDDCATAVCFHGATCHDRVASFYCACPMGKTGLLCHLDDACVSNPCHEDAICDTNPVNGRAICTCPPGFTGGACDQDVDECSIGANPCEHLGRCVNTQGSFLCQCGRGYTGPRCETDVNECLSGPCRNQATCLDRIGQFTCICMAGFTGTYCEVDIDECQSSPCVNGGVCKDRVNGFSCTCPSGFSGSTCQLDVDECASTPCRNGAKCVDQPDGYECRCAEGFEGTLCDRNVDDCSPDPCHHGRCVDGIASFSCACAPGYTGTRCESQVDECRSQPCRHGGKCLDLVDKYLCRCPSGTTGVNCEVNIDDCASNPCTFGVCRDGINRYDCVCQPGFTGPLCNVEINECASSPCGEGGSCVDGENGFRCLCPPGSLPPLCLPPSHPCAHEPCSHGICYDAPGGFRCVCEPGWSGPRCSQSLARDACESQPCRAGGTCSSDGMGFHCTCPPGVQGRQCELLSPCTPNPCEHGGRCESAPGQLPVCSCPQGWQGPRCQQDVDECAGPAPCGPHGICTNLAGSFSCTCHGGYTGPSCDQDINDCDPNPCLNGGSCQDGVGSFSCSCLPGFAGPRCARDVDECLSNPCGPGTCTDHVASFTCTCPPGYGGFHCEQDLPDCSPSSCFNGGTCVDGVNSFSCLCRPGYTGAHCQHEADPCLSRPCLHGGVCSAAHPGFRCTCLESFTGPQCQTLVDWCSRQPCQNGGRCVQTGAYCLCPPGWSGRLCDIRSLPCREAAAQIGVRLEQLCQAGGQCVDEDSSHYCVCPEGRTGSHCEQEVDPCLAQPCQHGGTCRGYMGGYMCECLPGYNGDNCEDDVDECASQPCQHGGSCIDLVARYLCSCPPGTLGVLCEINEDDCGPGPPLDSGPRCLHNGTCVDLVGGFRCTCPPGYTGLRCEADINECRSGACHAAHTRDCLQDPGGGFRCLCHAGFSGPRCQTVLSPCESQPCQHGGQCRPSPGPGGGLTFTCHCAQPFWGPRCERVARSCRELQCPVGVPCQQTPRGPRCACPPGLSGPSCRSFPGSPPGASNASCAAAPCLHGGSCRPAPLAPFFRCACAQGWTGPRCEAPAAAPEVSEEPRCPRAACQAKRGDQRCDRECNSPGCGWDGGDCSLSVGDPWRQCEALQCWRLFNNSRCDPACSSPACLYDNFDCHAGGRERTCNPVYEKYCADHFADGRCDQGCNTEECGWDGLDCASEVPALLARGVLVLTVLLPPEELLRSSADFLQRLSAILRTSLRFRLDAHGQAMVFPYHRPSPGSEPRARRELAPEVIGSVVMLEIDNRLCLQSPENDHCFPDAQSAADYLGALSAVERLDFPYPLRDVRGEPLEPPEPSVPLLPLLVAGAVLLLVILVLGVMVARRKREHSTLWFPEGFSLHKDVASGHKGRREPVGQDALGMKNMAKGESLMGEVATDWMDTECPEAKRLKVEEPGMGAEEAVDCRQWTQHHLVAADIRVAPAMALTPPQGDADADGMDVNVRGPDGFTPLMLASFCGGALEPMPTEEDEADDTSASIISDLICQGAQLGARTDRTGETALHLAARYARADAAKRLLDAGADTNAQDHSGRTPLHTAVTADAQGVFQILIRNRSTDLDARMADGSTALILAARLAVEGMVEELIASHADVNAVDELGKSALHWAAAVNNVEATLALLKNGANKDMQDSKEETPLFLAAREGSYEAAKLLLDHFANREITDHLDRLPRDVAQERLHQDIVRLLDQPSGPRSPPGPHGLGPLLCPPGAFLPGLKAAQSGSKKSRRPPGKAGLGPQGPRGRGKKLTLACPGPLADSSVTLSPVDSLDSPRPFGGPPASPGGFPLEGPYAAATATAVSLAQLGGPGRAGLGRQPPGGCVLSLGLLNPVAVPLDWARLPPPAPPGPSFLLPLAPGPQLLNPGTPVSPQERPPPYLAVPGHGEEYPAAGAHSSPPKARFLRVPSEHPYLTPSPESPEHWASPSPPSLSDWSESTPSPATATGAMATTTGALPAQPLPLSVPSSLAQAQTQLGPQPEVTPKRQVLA

Consider `COc1ccc([Si](C)(C)[C@@H]2[C@@H](CC(=O)N(CCO)Cc3ccccc3)O[C@]3(C(=O)N(Cc4cccc(N5C(=O)c6cccc7cccc5c67)c4)c4ccccc43)[C@H]2C)cc1`, for which the composite z-score in [1] is -0.143; in test [2] it was 0.167; in test [3] it was -0.105; in test [4] it was 0.409; in [5], -0.127; in test [6], 0.442. Besides, the composite z-score is 0.763 in [7]; 0.116 in [9]; -0.0193 in test [10]; 0.737 in test [11]; 0.36 in test [15]; -0.259 in [17]. Moreover, the composite z-score in test [18] was 1.33; in test [19], 0.455; in [20], -0.115. Further, the z-score was -1.05 (inactive) in test [8]; 0.121 (inactive) in test [12]; -0.534 (inactive) in [13]; 2.09 (inactive) in test [14]; 2.11 (inactive) in test [16].
Take `COCCOC(=O)N1C(=O)[C@@]2(c3cc(C#CC4=CCCCC4)ccc31)[C@H](c1ccc(OCCO)cc1)N1[C@H](c3ccccc3)[C@H](c3ccccc3)OC(=O)[C@H]1[C@@H]2C(=O)NC[C@H](O)c1ccccc1`: the composite z-score in [1] was 0.82; in test [2], 0.366; in test [3], -0.0032; in [4], 0.246; in test [5], 1.24; in [6], -0.118. Also, the composite z-score in [7] was found to be 1.15; in test [9], 1.44; in test [10], 0.187; in test [11], 1.54; in [15], 2.6; in test [17] it was 0.789. Also, the composite z-score in [18] is 1.11; in test [19], 1.07; in [20] it was 0.108. The z-score in [8] was 0.745 (inactive); in test [12], 2.04 (inactive); in [13], 0.798 (inactive); in test [14], 5.7 (inactive); in [16] it was 0.546 (inactive).
`CN1C(=O)C2C=CC(C(O)c3cccc(O)c3)N(Nc3ccccc3)C2C1=O` (stereo not given): the composite z-score in [1] was -0.0512; in test [2] it was -0.201; in test [3] it was 0.0121; in [4], 0.518; in test [5], 0.768; in test [6], 1.9. Moreover, the composite z-score in [7] was 1.25; in test [9], 0.495; in test [10], 0.0808; in test [11] it was -0.0187; in [15] it was 0.684; in [17] it was 0.0004. In addition, the composite z-score in test [18] was 0.215; in test [19] it was 0.764; in test [20], -0.0251. Also, the z-score was 0.737 (inactive) in [8]; 0.637 (inactive) in test [12]; 1.62 (inactive) in [13]; 1.1 (inactive) in [14]; -0.509 (inactive) in test [16].
Take `CCCCO[C@H]1C[C@H]2C(I)=C[C@@H]1C(=O)[C@]21CO1`: the composite z-score is -0.329 in [1]; 0.823 in [2]; -0.0706 in [3]; 0.0657 in test [4]; -0.361 in [5]; -0.149 in test [6]. The composite z-score was -0.44 in [7]; -0.323 in test [9]; -0.236 in test [10]; -0.429 in test [11]; -1.03 in test [15]; -0.126 in test [17]. The composite z-score in test [18] was 0.359; in [19] it was 0.0532; in test [20], -0.19. Also, the z-score in test [8] is 1.43 (inactive); in [12], -1.88 (inactive); in [13], -4.81 (inactive); in [14], -1.68 (inactive); in test [16], -1.25 (inactive).
Take `CCCC[C@@H](O)C1=C(COc2ccccc2)C[C@H]2C(=O)N(C)C(=O)[C@H]2[C@H]1CO`: the composite z-score in test [1] was -0.417; in [2], -0.33; in test [3], -0.128; in test [4], -0.167; in [5] it was -0.23; in test [6], -0.665. Besides, the composite z-score in test [7] was -0.609; in [9], -0.346; in [10], -0.261; in [11], 0.129; in [15], -0.988; in test [17], -0.247. For the same molecule, the composite z-score in [18] is 0.273; in test [19], -0.242; in test [20], -0.225. In addition, the z-score was -1.64 (inactive) in [8]; -2.42 (inactive) in [12]; -1.79 (inactive) in test [13]; -0.561 (inactive) in test [14]; 1.31 (inactive) in test [16].

Source of the values: PubChem BioAssay.
